We go through 25 molecules from PubChem BioAssay (NCATS).

Inconclusive results are not listed. Values without a mark were called inactive. The source made the active and inactive calls. The call rests on the fitted dose curve; in most records, active means well fitted curve in the direction sought with a large enough effect; inconclusive means small, poorly fitted or top-dose-only effect, or another doubt; inactive means no such curve, though single readings can be large; an effect the other way counts as inactive or inconclusive.

The target of assay [1] is Cellular tumor antigen p53 (Homo sapiens) (UniProt P04637). Briefly: Primary qHTS for small molecule compounds that upregulate eGFP-tagged delta133p53alpha (in N-terminal) cells. (AID 2060322). Further: nearly all actives have a fitted effect of over 75% in size. Further: potency means the concentration at half of the fitted maximal effect.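 On activation: cells pre-induced with doxycycline then dosed without doxycycline; series mostly up to about 56 µM; 0% = DMSO vehicle and 100% = reference activator.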 The following applies: NCI-H358 eGFP-delta133p53alpha fluorescence, 24 h; activation: stronger effect = higher value. An outline of the steps: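 NCI-H358 cells pre-induced 24 h with 10 ng/ml doxycycline for eGFP-delta133p53alpha, plated dox-free and exposed 24 h at 37C to titrated compounds. Fixed, Hoechst-stained; gated GFP peak intensity by laser scanning cytometry, normalized to DMSO (0%) and 57.5 uM 5-azacytidine (100%).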
Sequence of Cellular tumor antigen p53 (Homo sapiens) (P04637 whole entry, looked up): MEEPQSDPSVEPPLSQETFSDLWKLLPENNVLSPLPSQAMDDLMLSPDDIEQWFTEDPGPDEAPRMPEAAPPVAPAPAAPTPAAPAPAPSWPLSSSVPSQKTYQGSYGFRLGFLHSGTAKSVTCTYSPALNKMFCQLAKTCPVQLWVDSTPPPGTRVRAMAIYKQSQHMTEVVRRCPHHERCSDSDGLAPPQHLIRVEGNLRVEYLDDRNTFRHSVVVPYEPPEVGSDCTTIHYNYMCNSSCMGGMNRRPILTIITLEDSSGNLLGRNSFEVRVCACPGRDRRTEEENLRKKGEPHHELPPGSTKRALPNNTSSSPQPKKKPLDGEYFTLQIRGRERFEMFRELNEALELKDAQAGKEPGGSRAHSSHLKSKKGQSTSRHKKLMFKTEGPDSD
In general terms: qHTS replaces the single test concentration by a dilution series.

The target in assay [2] is Aldehyde dehydrogenase, mitochondrial (Homo sapiens) (UniProt P05091). Briefly: qHTS for Inhibitors of the Aldehyde Dehydrogenase Family (ALDH2) Primary screen (AID 2061308).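 Further: plate controls were vehicle for no effect and reference inhibitor for full effect; nearly all actives have a fitted effect of over 55% in size.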
The target of assay [3] is Retinaldehyde dehydrogenase 3 (Homo sapiens) (UniProt P47895). As to the kind of experiment: qHTS for Inhibitors of the Aldehyde Dehydrogenase Family (ALDH1A3) Primary screen (AID 2061315).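 Further: plate controls were DMSO vehicle for no effect and reference inhibitor for full effect.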
The target of assay [4] is Aldehyde dehydrogenase 1A1 (Homo sapiens) (UniProt P00352). Briefly: qHTS for Inhibitors of the Aldehyde Dehydrogenase Family (ALDH1A1) Confirmatory screens (AID 2061316). Further: nearly all actives have a fitted effect of over 65% in size. Further: potency means the concentration at half of the fitted maximal effect.
The nature of assay [5]: BET inhibitor-based combinations targeting novel dependencies in MECOM-rearranged (r) AML: SET-2 cell line (AID 2202231).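 Further: plate controls were DMSO treated cells for no effect and wells without cells for full effect; nearly all actives have a fitted effect of over 35% in size.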 The following applies: SET-2 AML cells viability, CellTiter-Glo luminescence, 48 h; viability: stronger effect = lower value, series mostly up to about 46 µM. The essentials:
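500 cells/well; 11-pt dose curve; 48 h, standard incubator; CellTiter-Glo luminescence after 15 min RT; DMSO/empty-well normalization; AUC plus Z-AUC (mean-centered within each line).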

Turning to `CCCCCc1ccc(/C=C/C(=O)Nc2cc(Cl)ccc2C(=O)O)cc1`, the activation in assay [1] is -1%. Also, the Potency entry in assay [2] and in assay [3] was “inactive” throughout.
With `CC(=O)c1c(O)cc(O[C@@H]2O[C@H](CO)[C@@H](O)[C@H](O)[C@H]2O)cc1O`, in assay [1], the activation is -8.04%. In addition, the Potency entry in assay [2], in assay [3] and in assay [4] was “inactive” each time.
For the molecule `COc1cc2ncnc(Nc3cccc(I)c3)c2cc1OC`, the Potency in assay [1] was 12 µM (active). Also, the Potency entry in assay [2] and in assay [3] was “inactive” throughout.
`CN1CCN(C(=O)c2ccc(Nc3nccc(-c4cccs4)n3)cc2Cl)CC1`: in assay [1], the Potency is 30.1 µM (active). Further, the Potency result in assay [2] and in assay [3] was “inactive” in each case.
With `C/C=C(\C)C(=O)O[C@@H]1CC2[C@@H](CC=C3C[C@@H](O[C@H]4C[C@H](OC)[C@H](O[C@H]5C[C@H](OC)[C@H](O[C@H]6C[C@H](OC)[C@H](O[C@H]7C[C@@H](OC)[C@H](O[C@@H]8O[C@H](CO)[C@@H](O)[C@H](O)[C@H]8O)[C@@H](C)O7)[C@@H](C)O6)[C@@H](C)O5)[C@@H](C)O4)CC[C@@]32C)[C@@]2(O)CC[C@H](C(C)=O)[C@@]12C` (stereo partly drawn), the activation in assay [1] is -9.92%. Moreover, the results for the activity change, negative = inhibition in assay [2] and in assay [3] were 15.2% [at 11.2 µM] and -14.5% [at 11.2 µM], respectively.
On to `CC1CC2(O)OC(=O)C3=C2C(CCC3)[C@@]12C[C@@H](c1ccoc1)OC2=O` (stereo partly drawn), for which the activation in assay [1] was -12.2%. Also, the Potency result in assay [2] and in assay [3] was “inactive” throughout.
Turning to `OC[C@H]1O[C@@H](O[C@H]2[C@H](OCc3ccccc3)O[C@H](CO[C@@H]3OC[C@@H](O)[C@H](O)[C@H]3O)[C@@H](O)[C@@H]2O)[C@H](O)[C@@H](O)[C@@H]1O`, the activation in assay [1] was -15.2%. The Potency result in assay [2] and in assay [3] was “inactive” each time.
As for `CCOC(=O)c1cc(C#N)c(N2CCC(C(=O)NS(=O)(=O)Cc3ccccc3)CC2)nc1C`, the activation in assay [1] was 5.67%. The Potency result in assay [2] and in assay [3] was “inactive” in each case.
Turning to `C[C@@H]1O[C@@H](O[C@@H]2[C@@H](O)[C@H](O[C@@H]3[C@@H](O)[C@@H](O)[C@H](O[C@H]4[C@H](OC(=O)[C@]56CCC(C)(C)C[C@H]5C5=CCC7[C@@]8(C)C[C@H](O)[C@H](O[C@@H]9O[C@@H](C)[C@H](O)[C@@H](O)[C@H]9O)[C@@](C)(CO)C8CC[C@@]7(C)[C@]5(C)C[C@H]6O)O[C@H](C)[C@H](O)[C@@H]4O)O[C@H]3C)OC[C@H]2O)[C@H](O)[C@H](O)[C@H]1O` (stereo partly drawn), the activation in assay [1] was 19.6%. Further, the activity change, negative = inhibition was 0.778% [at 11.2 µM] in assay [2] and 5.2% [at 11.2 µM] in assay [3].
Usually viability stands for the share of living cells, or the viability signal relative to a control. Regarding `Cc1nc(NC(=O)N2CCC[C@H]2C(N)=O)sc1-c1ccnc(C(C)(C)C(F)(F)F)c1`, the activation in assay [1] is -25%. Further, the Potency entry in assay [2] and in assay [3] was “inactive” each time. Moreover, in assay [5], the viability was 89%.
Take `O=C(O)/C=C/c1ccc(O)c(O[C@@H]2O[C@H](CO)[C@@H](O)[C@H](O)[C@H]2O)c1`: the activation in assay [1] is 16%. In addition, the Potency entry in assay [2] and in assay [3] was “inactive” each time.
With `CC(=O)NC(C(=O)OC1CCC(C)(C)C2CC=C3C(=O)OCC3(O)C12C)C(C)C` (stereo not drawn), the activation in assay [1] was -16.8%. Besides, the Potency result in assay [2] and in assay [3] was “inactive” throughout.
As for `CC(=O)O[C@@H]1[C@@H](O)[C@H](C)O[C@@H](O[C@H]2[C@@H]3C=CO[C@@H](O[C@@H]4O[C@H](CO)[C@@H](O)[C@H](O)[C@H]4OC(C)=O)[C@@H]3[C@@]3(CO)O[C@@H]23)[C@@H]1OC(=O)/C=C/c1ccc(O)cc1`, the activation in assay [1] is -17.6%. In addition, the Potency entry in assay [2] and in assay [3] was “inactive” in each case.
Regarding `O=S(=O)(NCc1ccccn1)c1ccc(Br)c2ccccc12`, the activation in assay [1] is 0.333%. For the same molecule, the Potency result in assay [2] and in assay [3] was “inactive” each time.
As to `C=C[C@@]1(C)CC(=O)C2[C@](C)(O1)[C@@H](OC(C)=O)[C@@H](O)[C@H]1C(C)(C)CCC[C@]21C` (stereo partly drawn), the activation in assay [1] was -4.33%. The Potency entry in assay [2] and in assay [3] was “inactive” in each case.
Turning to `C/C=C/C=C/[C@@H]1O[C@](O)([C@H](CC)C(=O)NC/C=C/C=C(\C)[C@@H](OC)[C@@H](C)C2OC(/C=C/C=C/C=C(\C)C(=O)c3c(O)cc[nH]c3=O)[C@H](O)[C@@H]2O)[C@H](O)[C@H](O)C1(C)C` (stereo partly drawn), the activation in assay [1] is -1.79%. The Potency result in assay [2] and in assay [3] was “inactive” in each case.
Consider `CC(=O)O[C@@H](CO[C@@H]1O[C@H](CO)[C@H](O)[C@H](O)[C@H]1O)[C@]1(C)C=C2CC[C@@H]3C(C)(C)[C@@H](O)CC[C@@]3(C)[C@@H]2CC1`, for which the activation in assay [1] was 18.3%. The Potency result in assay [2] and in assay [3] was “inactive” each time.
Regarding `CC1CCCCCCCc2cc(O)cc(O)c2C(=O)O1` (stereo not drawn), the activation in assay [1] is -3.57%. Besides, the Potency entry in assay [2] and in assay [3] was “inactive” each time.
Consider `COC(=O)[C@@H](O)[C@H]1[C@@]2(C)CC3(O)[C@@H](C(=O)[C@H]2O)[C@]24O[C@]25CC(=O)O[C@@H](c2ccoc2)[C@]5(C)CCC4[C@]13C` (stereo partly drawn), for which, in assay [1], the activation was -13%. The Potency result in assay [2] and in assay [3] was “inactive” in each case.
Consider `Fc1ccccc1-c1nc2ccn(Cc3ccc(-c4ccc(C(F)(F)F)cc4C(F)(F)F)nn3)cc-2n1`, for which the activation in assay [1] is 17%. In addition, the Potency entry in assay [2] and in assay [3] was “inactive” throughout.
As to `C[C@]1(O)CC[C@@H]2C(C(=O)O)=CO[C@@H](O[C@@H]3O[C@H](CO)[C@@H](O)[C@H](O)[C@H]3O)[C@@H]21`, the activation in assay [1] is -11.5%. Moreover, the Potency result in assay [2] and in assay [3] was “inactive” in each case.
As to `C/C1=C\CC[C@]2(C)O[C@H]2C(=O)c2c(C)coc2C1`, the activation in assay [1] is 20.5%. Moreover, the Potency entry in assay [2] and in assay [3] was “inactive” throughout.
As to `C[C@H](O)[C@H](O)[C@H]1CNc2nc(N)[nH]c(=O)c2N1`, in assay [1], the activation was 10.3%. For the same molecule, the Potency entry in assay [2] and in assay [3] was “inactive” each time. The Potency in assay [4] was 12.7 µM (active).
On to `C/C=C/C1OC2=C(C(=O)OC2(C)O)C(O)C1O` (stereo not drawn), for which the activation in assay [1] is 28.2%. For the same molecule, the Potency entry in assay [2] and in assay [3] was “inactive” each time.
As to `CC(=O)OC[C@@]12C(=O)C[C@@H](C)[C@]3(C[C@@H](c4ccoc4)OC3=O)[C@H]1CC[C@H](OC(C)=O)[C@]21CO1`, the activation in assay [1] was 27.5%. The Potency entry in assay [2] and in assay [3] was “inactive” throughout.
